Assay [1] can be described thus: compounds binding Alexa647 anti-His antibody – biochemical, small-molecule microarray, 635 nm fluorescence, artefact control for SMM control protein annotation, primary screen (AID 1128).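 Note: score merges feature fluorescence with signal-to-noise for each printed compound spot.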 As to conditions: higher = more signal.
Assay [2] relates to Human papillomavirus type 1a E7 protein (residues 1-88). The assay can be described thus: HPV1a E7 small-molecule binders, primary screen, biochemical, small-molecule microarray, residues 1-88, 635 nm (AID 1129). As to conditions: small-molecule microarray binding, fluorescence 635 nm; higher = more signal.
Assay [3] addresses Focal adhesion kinase 1 (Homo sapiens) (UniProt Q05397). The assay can be described thus: PTK2 protein binding on printed compound slides – biochemical, small-molecule microarray, 635/667 nm fluorescence, BSA, DTT, primary screen (AID 1130).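 Note: composite of spot emission at 667 nm and signal to noise over triplicate slides.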 As to conditions: 635 nm fluorescence, higher = more signal.
Assay [4] deals with Fibrinogen (Alexa647-labelled). The assay can be described thus: Alexa647-fibrinogen binding to printed small molecules – biochemical, small-molecule microarray, 635/667 nm fluorescence, artefact control for SMM control-protein annotation, profiling panel (AID 1131).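 Note: z-score merges 667 nm fluorescence with per-spot signal-to-noise over triplicate slides.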 To be noted: fibrinogen-A647 binding fluorescence, higher = more signal.
The target of assay [5] is Follistatin (Homo sapiens) (UniProt P19883). Nature of the assay: FST protein binding to printed compounds – biochemical, small-molecule microarray, 635/667 nm fluorescence, primary screen (AID 1132). As to conditions: 635 nm fluorescence, higher = more signal.
Sequence of Follistatin (Homo sapiens) (P19883 whole entry, looked up): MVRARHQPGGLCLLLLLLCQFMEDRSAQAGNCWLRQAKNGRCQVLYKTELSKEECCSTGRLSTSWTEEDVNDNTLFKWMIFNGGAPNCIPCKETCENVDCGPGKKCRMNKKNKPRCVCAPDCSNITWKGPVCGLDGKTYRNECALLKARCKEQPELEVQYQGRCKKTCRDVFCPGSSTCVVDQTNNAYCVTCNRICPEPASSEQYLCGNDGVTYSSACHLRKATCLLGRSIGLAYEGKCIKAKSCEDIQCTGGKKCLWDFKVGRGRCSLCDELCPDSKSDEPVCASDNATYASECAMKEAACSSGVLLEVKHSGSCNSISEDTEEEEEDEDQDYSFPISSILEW
For assay [6], the target named is Fibroblast growth factor 2 (Homo sapiens) (UniProt P09038). Nature of the assay: basic fibroblast growth factor binding to printed compounds – biochemical, small-molecule microarray, 635/667 nm fluorescence, primary screen (AID 1133). To be noted: FGF2, fluorescence 635/667, higher = more signal.
Sequence of Fibroblast growth factor 2 (Homo sapiens) (P09038 whole entry, looked up): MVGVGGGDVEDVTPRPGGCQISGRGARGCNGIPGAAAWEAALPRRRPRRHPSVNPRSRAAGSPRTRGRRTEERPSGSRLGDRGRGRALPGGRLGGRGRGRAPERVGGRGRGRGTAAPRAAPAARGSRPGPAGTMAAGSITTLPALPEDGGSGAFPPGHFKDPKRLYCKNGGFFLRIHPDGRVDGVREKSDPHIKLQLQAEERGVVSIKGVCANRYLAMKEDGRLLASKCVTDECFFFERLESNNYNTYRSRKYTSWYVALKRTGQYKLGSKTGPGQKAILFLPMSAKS
Assay [7] in a line: JC-1 mitochondrial potential readout, lung cancer cells – cell-based, A549, JC-1 fluorescence, basal, 24 h, 100 nL, profiling panel (AID 1138).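 Note: A549 lung adenocarcinoma cells under basal conditions with no added stimulus; test concentration not given here.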 To be noted: higher = more signal.
Another assay concerns Lefty1. Nature of the assay: Lefty1 protein binding to printed compounds – biochemical, small-molecule microarray, 635/667 nm fluorescence, primary screen (AID 1139). To be noted: fluorescence 635/667, higher = more signal.
Assay [8] relates to wheat germ agglutinin (Triticum aestivum), Alexa647-labelled. Nature of the assay: Alexa647-WGA lectin binding to printed small molecules – biochemical, small-molecule microarray, 635/667 nm fluorescence, artefact control for SMM control-protein annotation, profiling panel (AID 1140).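 Note: score merges 667 nm feature emission with signal to noise over triplicate slides.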 To be noted: WGA-A647 binding, 635 nm fluorescence, higher = more signal.
In assay [9] the target is Luciferin 4-monooxygenase (Photinus pyralis) (UniProt P08659). The assay can be described thus: inhibition of purified Photinus pyralis luciferase – biochemical, luminescence, purified enzyme, 2006 set, primary screen (AID 1141).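 Note: cell-free assay with purified firefly luciferase at 100 ng per well in PBS; test concentration not given here.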 As to conditions: purified firefly luciferase, SteadyGlo luminescence, 30 min; higher = more signal, called active from +8 up or from −8 down.
Sequence of Luciferin 4-monooxygenase (Photinus pyralis) (P08659 whole entry, looked up): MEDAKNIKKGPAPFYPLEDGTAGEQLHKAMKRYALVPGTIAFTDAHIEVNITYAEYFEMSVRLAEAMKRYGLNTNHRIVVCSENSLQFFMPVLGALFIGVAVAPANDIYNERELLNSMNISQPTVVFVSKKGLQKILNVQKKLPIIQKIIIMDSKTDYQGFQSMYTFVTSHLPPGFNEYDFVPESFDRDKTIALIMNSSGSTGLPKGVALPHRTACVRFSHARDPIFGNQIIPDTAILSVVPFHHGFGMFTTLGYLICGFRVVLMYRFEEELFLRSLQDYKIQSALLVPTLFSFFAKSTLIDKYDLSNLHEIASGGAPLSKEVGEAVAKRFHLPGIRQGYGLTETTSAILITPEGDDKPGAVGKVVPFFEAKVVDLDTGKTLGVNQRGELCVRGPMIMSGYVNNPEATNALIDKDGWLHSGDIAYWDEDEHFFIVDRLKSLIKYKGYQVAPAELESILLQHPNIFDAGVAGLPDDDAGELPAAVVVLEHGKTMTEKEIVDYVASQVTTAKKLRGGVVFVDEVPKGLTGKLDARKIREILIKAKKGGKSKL
The test system of assay [10] is Wnt5a (protein binding on small-molecule microarray). Nature of the assay: small molecules binding Wnt5a protein – biophysical, small-molecule microarray, 635/667 nm fluorescence, primary screen (AID 1142).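 Note: fluorescence read at 667 nm with signal to noise per printed feature.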 To be noted: 635 nm fluorescence, higher = more signal.
Assay [11] in a line: ATP-based viability of Huh7 replicon cells – cell-based, CellTiter-Glo luminescence, basal, 48 h, cytotoxicity control for HCV replication inhibitor project, primary screen (AID 1143).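 Note: Huh7 hepatoma cells carrying a hepatitis C replication reporter with no stimulus; test concentration not given here.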 To be noted: higher = more signal, called active from +8 up or from −8 down.
The nature of assay [12]: Pseudomonas biofilm growth suppression – PAO1 strain, BacTiter-Glo luminescence, LB-PBS, primary screen (AID 1144). To be noted: P. aeruginosa PAO1 biofilm, 12 h, higher = more signal.
Assay [13] in a line: basal CRE-LacZ reporter activity in PC12 – cell-based, unstimulated, primary screen (AID 1145). To be noted: no forskolin, luminescence, 4.5 h, higher = more signal, called active from +8 up or from −8 down.
Assay [14] can be described thus: forskolin-driven CRE-LacZ activity in PC12 – cell-based, CRE-LacZ reporter, forskolin-stimulated, primary screen (AID 1146).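 Note: PC12 cells with 6xCRE LacZ reporter stimulated by forskolin 10 µM; beta-galactosidase reporter signal reflecting CREB driven transcription.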 As to conditions: luminescence, 4.5 h, higher = more signal, called active from +8 up or from −8 down.
Assay [15] addresses Streptavidin (Streptomyces avidinii) (UniProt P22629). Nature of the assay: compounds binding control protein streptavidin – biophysical, small-molecule microarray, 635/667 nm fluorescence, artefact control for SMM compound annotation, primary screen (AID 1147).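 Note: signal reflects streptavidin binding to arrayed compounds as a control protein.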 As to conditions: higher = more signal.
Assay [16] can be described thus: probe aInhba binding on compound microarray – biochemical, small-molecule microarray, 635/667 nm fluorescence, primary screen (AID 1148).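 Note: score merges 667nm spot fluorescence with signal-to-noise for antibody binding to printed compounds.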 As to conditions: higher = more signal.
Assay [17] has as its target Torsin-1A (Homo sapiens) (UniProt O14656). Nature of the assay: TOR1A wild-type binding on microarray – cell lysate, small-molecule microarray, lysate, 635/667 nm, primary screen (AID 1149). To be noted: COS7 hTOR1A-WT lysate, 635 nm fluorescence, higher = more signal.
Assay [18] has the same target. Nature of the assay: torsin A mutant lysate binding on microarrays – cell lysate, small-molecule microarray, COS7 lysate, 635/667 nm fluorescence, primary screen (AID 1150).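 Note: score pools 667 nm emission and signal to noise measuring lysate protein binding.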 To be noted: COS7 hTOR1A mutant lysate, 635 nm fluorescence, higher = more signal.
In assay [19] the test system is Sonic hedgehog protein (Shh). The assay can be described thus: Sonic hedgehog microarray binding compounds – biochemical, small-molecule microarray, 635/667 nm fluorescence, primary screen (AID 1151).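 Note: Shh protein binding to compounds spotted on small-molecule microarray slides; score combines spot fluorescence intensity with signal-to-noise across triplicate slides.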 To be noted: 635 nm fluorescence, higher = more signal.

The source made the active and inactive calls. Unless noted, the rule behind the calls is not given here.

Sequence of Torsin-1A (Homo sapiens) (O14656 whole entry, looked up): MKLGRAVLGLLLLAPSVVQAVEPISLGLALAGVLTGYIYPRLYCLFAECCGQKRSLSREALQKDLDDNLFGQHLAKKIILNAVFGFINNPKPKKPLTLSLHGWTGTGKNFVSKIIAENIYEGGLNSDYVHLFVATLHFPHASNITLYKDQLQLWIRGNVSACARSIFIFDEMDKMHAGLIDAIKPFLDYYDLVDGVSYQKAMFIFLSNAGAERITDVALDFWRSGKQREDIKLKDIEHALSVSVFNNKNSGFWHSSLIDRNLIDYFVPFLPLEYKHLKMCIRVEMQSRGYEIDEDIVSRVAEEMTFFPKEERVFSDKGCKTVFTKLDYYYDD
Sequence of Focal adhesion kinase 1 (Homo sapiens) (Q05397 whole entry, looked up): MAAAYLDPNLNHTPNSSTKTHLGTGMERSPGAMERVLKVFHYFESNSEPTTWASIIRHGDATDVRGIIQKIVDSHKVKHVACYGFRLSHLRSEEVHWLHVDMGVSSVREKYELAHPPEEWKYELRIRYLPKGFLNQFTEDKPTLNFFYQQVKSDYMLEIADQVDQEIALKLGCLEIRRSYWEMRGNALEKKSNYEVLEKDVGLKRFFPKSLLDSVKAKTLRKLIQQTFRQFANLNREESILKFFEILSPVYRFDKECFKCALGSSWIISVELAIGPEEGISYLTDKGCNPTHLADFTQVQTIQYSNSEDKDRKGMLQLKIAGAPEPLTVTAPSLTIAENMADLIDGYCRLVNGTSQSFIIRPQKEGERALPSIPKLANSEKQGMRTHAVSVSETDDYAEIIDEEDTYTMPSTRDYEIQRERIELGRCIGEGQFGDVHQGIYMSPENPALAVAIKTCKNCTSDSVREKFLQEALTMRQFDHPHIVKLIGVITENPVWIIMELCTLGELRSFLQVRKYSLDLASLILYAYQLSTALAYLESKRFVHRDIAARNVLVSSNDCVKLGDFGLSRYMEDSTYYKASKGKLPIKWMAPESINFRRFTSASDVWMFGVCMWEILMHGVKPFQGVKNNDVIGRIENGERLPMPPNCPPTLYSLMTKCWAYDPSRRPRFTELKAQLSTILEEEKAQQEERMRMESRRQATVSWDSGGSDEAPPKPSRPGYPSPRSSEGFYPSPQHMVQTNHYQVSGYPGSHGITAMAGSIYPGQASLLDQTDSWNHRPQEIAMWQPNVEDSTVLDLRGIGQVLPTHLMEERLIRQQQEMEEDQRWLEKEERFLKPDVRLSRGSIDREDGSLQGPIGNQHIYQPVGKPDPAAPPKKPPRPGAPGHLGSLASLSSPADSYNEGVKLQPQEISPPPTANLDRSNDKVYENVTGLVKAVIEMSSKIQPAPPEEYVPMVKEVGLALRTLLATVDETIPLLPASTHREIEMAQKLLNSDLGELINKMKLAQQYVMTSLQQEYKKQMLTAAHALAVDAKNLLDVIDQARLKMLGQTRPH
Sequence of Streptavidin (Streptomyces avidinii) (P22629 whole entry, looked up): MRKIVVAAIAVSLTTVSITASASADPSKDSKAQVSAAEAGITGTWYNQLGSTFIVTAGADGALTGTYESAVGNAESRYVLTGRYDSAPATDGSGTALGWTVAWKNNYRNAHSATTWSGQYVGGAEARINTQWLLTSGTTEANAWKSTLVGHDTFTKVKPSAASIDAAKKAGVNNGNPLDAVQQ

Take `CCOC(=O)[C@H](CC(C)C)NC(=O)CCC1CC(OC(=O)NCc2ccc3c(c2)OCO3)CC2(CCCC(COC(=O)NCC(c3ccccc3)c3ccccc3)O2)O1` (stereo not given in full): the composite z-score was 0.423 in assay [1]; 0.572 in [2]; -0.2 in assay [3]; 0.683 in [4]; 0.669 in assay [5]; 0.191 in [6]. In addition, the composite z-score is 1.32 in the assay on Lefty1; 0.61 in assay [8]; 0.222 in [10]; -0.201 in assay [15]; -0.0405 in assay [16]; 0.0929 in the assay with Torsin-1A (Homo sapiens) [17]. Also, the composite z-score in the assay with Torsin-1A (Homo sapiens) [18] is 0.351; in [19], 1.77. Also, the z-score was -0.025 in assay [7]; 0.864 (inactive) in assay [9]; -0.356 (inactive) in [11]; -0.187 (inactive) in assay [12]; 0.111 (inactive) in assay [13]; 1.67 (inactive) in [14].
Consider `Cn1c(=O)n2n(c1=O)[C@H]1[C@H](O)[C@@H]3O[C@@H]3C(=NOCc3ccccc3)[C@H]1CC2`, for which the composite z-score is 0.192 in assay [1]; -0.624 in assay [2]; 0.13 in [3]; -0.867 in assay [4]; -0.104 in assay [5]; -0.478 in assay [6]. In addition, the composite z-score in the assay with Lefty1 is 0.3; in assay [8] it was 0.349; in [10], -0.279; in assay [15], -0.178; in [16] it was -0.183; in the assay with Torsin-1A (Homo sapiens) [17], -0.223. The composite z-score was found to be 0.0523 with Torsin-1A (Homo sapiens) [18] and 0.378 in [19]. Moreover, the z-score in [7] is 0.874; in assay [9], -0.101 (inactive); in assay [11], 0.637 (inactive); in assay [12], -0.53 (inactive); in [13] it was -0.0211 (inactive); in assay [14], 0.383 (inactive).
As to `CCc1cc2c(nc1CC)CCN(CCC(C)=NO[C@H](C)c1cn([C@H](CO)Cc3ccccc3)nn1)C2`, the composite z-score in assay [1] is 1.08; in assay [2], 0.282; in assay [3] it was 0.119; in [4], 0.408; in [5], 0.672; in assay [6] it was 0.884. The composite z-score stood at 0.531 with Lefty1; 0.55 in assay [8]; 0.167 in [10]; 0.656 in [15]; 0.173 in [16]; 1.49 in the assay with Torsin-1A (Homo sapiens) [17]. The composite z-score with Torsin-1A (Homo sapiens) [18] is 0.978; in assay [19], 0.236. Besides, the z-score is 0.085 in assay [7]; -0.378 (inactive) in assay [9]; -0.225 (inactive) in [11]; -0.374 (inactive) in [12]; 2.4 (inactive) in assay [13]; 0.406 (inactive) in assay [14].
In the case of `COC(=O)NCC=Cc1nc(CCCO)co1`, the composite z-score was 0.53 in assay [1]; 0.804 in assay [2]; -0.0457 in assay [3]; 0.0947 in assay [4]; 0.614 in assay [5]; 0.564 in assay [6]. Also, the composite z-score with Lefty1 was 0.706; in [8], -0.0407; in assay [10], 0.134; in assay [15] it was 0.362; in assay [16], -0.353; with Torsin-1A (Homo sapiens) [17] it was 0.519. The composite z-score in the assay with Torsin-1A (Homo sapiens) [18] turned out to be 0.802; in assay [19], 0.883. Moreover, the z-score in assay [7] is -0.223; in [9], 0.604 (inactive); in assay [11], -0.068 (inactive); in assay [12], 0.633 (inactive); in [13], 0.286 (inactive); in assay [14], -0.0562 (inactive).
Turning to `O=C1[C@H]2[C@H]3[C@H](O)[C@H](O)CC(=NOC[C@@H](O)COCc4ccco4)[C@H]3CC[C@H]2C(=O)N1Cc1ccccc1`, the composite z-score was -0.267 in [1]; -0.429 in assay [2]; -0.326 in [3]; -1.55 in [4]; 0.691 in [5]; 0.633 in assay [6]. In addition, the composite z-score in the assay with Lefty1 was 0.496; in [8], -0.438; in [10] it was -0.0661; in assay [15], -0.68; in assay [16] it was -0.182; with Torsin-1A (Homo sapiens) [17] it was 0.246. Further, the composite z-score in the assay with Torsin-1A (Homo sapiens) [18] stood at 0.462; in assay [19], 1.38. In addition, the z-score in [7] is -0.287; in [9], 0.737 (inactive); in [11], -0.734 (inactive); in assay [12], 0.448 (inactive); in [13], -0.474 (inactive); in [14] it was 0.479 (inactive).
Consider `COC(=O)CC=C[C@H](C)[C@@H](OCc1cccc(Br)c1)[C@@H](C)[C@H](OC)C1CCCCC1`, for which the composite z-score in [1] is 0.0864; in assay [2] it was -1.06; in assay [3] it was -0.484; in assay [4], -1.74; in assay [5], 0.22; in assay [6], -0.0877. In addition, the composite z-score was 0.525 in the assay on Lefty1; 0.325 in assay [8]; -0.375 in assay [10]; -0.243 in assay [15]; -0.128 in assay [16]; 0.312 in the assay with Torsin-1A (Homo sapiens) [17]. Besides, the composite z-score with Torsin-1A (Homo sapiens) [18] is -0.119; in [19], 0.341. The z-score in [7] was 1.74; in assay [9], -3.27 (inactive); in assay [11], 0.137 (inactive); in assay [12], 0.781 (inactive); in assay [13], -1.05 (inactive); in assay [14] it was -1.25 (inactive).

Values taken from PubChem BioAssay.
